# In PubChem BioAssay AID1645882 (National Center for Advancing Translational Sciences (NCATS), 2021):
# “And” between values parts separate entries of the source, which are not always exact repeats. Equal values may be shown once. Among all 16,000 compounds or so, about 120 (0.75%) were called active. Where a call stands in place of a potency, no number is given. About 4% were inconclusive and are not listed. Calls follow the shape of the dose curve; as a rule, active = well fitted inhibition curve with a large enough effect; inconclusive = small, poorly fitted or top-dose-only effect; inactive = no such curve, though single readings can be large or run the other way. Only a selection was taken, and actives are over-represented in it overall. Where a structure was tested more than once in an assay, its records may differ in their call.
# Target: Rap guanine nucleotide exchange factor 3 (Homo sapiens) (UniProt O95398)
# Sequence (O95398 whole entry, looked up): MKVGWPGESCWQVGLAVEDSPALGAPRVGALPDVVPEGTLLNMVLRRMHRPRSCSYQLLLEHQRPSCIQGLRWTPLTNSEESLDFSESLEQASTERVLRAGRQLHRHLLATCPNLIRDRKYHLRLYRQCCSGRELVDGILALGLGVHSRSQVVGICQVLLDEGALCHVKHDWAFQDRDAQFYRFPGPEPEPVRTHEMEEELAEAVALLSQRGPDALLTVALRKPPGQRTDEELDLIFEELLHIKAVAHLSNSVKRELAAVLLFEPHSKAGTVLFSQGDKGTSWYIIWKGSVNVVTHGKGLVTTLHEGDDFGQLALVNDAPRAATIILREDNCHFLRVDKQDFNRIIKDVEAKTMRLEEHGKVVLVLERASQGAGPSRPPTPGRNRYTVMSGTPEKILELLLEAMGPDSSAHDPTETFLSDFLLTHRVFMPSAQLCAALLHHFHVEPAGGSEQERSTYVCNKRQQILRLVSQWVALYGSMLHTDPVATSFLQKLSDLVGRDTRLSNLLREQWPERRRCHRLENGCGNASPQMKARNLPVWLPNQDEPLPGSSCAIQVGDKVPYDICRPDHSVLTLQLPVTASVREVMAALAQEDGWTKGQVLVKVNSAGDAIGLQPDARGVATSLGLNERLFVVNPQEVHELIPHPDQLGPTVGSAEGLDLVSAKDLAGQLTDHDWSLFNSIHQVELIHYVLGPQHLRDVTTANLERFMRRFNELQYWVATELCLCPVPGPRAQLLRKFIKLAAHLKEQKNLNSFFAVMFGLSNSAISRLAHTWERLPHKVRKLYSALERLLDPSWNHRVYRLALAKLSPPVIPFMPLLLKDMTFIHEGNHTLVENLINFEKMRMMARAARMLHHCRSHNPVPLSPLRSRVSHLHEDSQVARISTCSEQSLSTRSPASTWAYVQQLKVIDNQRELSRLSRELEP
# Experiment: Validation qHTS for antagonist of cAMP-regulated guanine nucleotide exchange factor 3 (EPAC1); also: nearly all actives have a fitted effect of over 75% in size
# Conditions: EPAC1 Rap1B-BODIPY-GDP exchange, fluorescence; series mostly up to 150 µM
# Excerpt: Assay Provider (PI): Xiaodong Cheng Ph.D.
# The University of Texas Medical Branch, […], TX
# In multi-cellular eukaryotic organisms, the effects of cAMP are transduced by two ubiquitously-expressed intracellular cAMP receptors, the classic protein kinase A/cAMP-dependent protein kinase (PKA/cAPK) and the more recently discovered exchange protein directly activated by cAMP/cAMP-regulated guanine nucleotide exchange factor (EPAC/cAMP-GEF). Both PKA and EPAC are ubiquitously expressed in all tissues, and an increase in intracellular cAMP levels will lead to the activation of both PKA and EPAC. Therefore, careful dissections of the individual role and relative contribution of EPAC and PKA within the overall cAMP signaling in various model systems are critical for further elucidating the mechanism of cAMP signaling. To date no EPAC-specific antagonists and agonist, as well as isoform-specific agonists have been reported, and developing EPAC-specific pharmacological probes to determine the physiological functions that EPAC play in the overall cAMP-mediated signaling remains a major challenge within the research field. Furthermore, identified regulators of EPAC may lead to new mechanism-based therapeutic strategies specifically targeting the EPAC / cAMP-signaling components as EPAC has been implicated to play important roles in major human pathological conditions such as diabetes, heart disease, and cancer.
# This qHTS will be used to screen the Molecular Libraries Small Molecule Repository (MLSMR) as a concentration-titration series using the NCGC unique quantitative screening (qHTS) platform to find activators for EPAC1. In addition, this assay will also be used as a counterscreen for the EPAC2 qHTS. This fluorescent based assay is developed and validated for EPAC1 that measures exchange using EPAC effector Rap1 complex with BODIPY-GDP, a GDP analog with a tethered fluorophores. Activators are identified by monitoring the change in fluorescence signal as the exchanged free BODIPY-GDP has a reduced fluorescence compared to Rap1-bound BODIPY-GDP. Increase in signal (activation) is the desired outcome for the EPAC1 agonist while no activity in this assay is desired for the EPAC2 agonist counterscreen.
# [1] de Rooij, J., Zwartkruis, F. J., Verheijen, M. H., Cool, R. H., Nijman, S. M., Wittinghofer, A., and Bos, J.L. (1998) Nature 396, 474-477.
# Briefly, three uL of reagents (100 nM EPAC1, 250 nM RAP1B-BODIPY-GDP, 50 uM GDP) were dispensed into a 1536-well Greiner black solid-bottom medium binding assay plate. Controls and test compounds (23 nL) were transferred to the plate via a Kalypsys pin tool equipped with a 1536-pin array. The plates were centrifuged at 1,000 rpm for 15 seconds followed by 5 minute incubation at room temperature. The assay plates were read at 5 minute intervals for 30 minutes in the ViewLux plate reader using 480nm excitation and 540nm emission filters. The results were normalized to the […] positive control ATA and DMSO.
# Potency is read from the fitted curve at half-maximal effect.
row,Structure (SMILES),Potency
1,CC(=O)CC/C=C(\C)CC/C=C(\C)CC/C=C(\C)CCC=C(C)C,inactive
2,CO[C@H]1C=CO[C@@]2(C)Oc3c(C)c(O)c4c(O)c(c(/C=N/N5CCN(C)CC5)c(O)c4c3C2=O)NC(=O)/C(C)=C\C=C[C@H](C)[C@H](O)[C@@H](C)[C@@H](O)[C@@H](C)[C@H](OC(C)=O)[C@@H]1C,89.1 µM (active)
3,CN(C)/N=N/c1nc[nH]c1C(N)=O,inactive
4,NC1=NC2C(N=C(Br)N2[C@@H]2O[C@H]3COP(=O)(O)O[C@@H]3[C@@H]2O)C(=O)N1 (stereo not given in full),inactive
5,CCCCC/C=C\C/C=C\C/C=C\C/C=C\CCCC(=O)O,70.8 µM (active) and inactive
6,Cc1cccc(CNC(=O)c2cnn(-c3nccc(-c4ccccc4F)n3)c2C)n1,inactive
7,CC(N)C(=O)OC(C)(C)Cc1ccc(Cl)cc1 (stereo not given),inactive
8,Oc1c(Cl)cc(Cl)c2cccnc12,inactive
9,Cn1c(=O)c(-c2ccccc2)nc2cnc(Nc3ccccc3)nc21,inactive
10,O=C(c1cccnc1)C1CCCN(Cc2ccc3c(c2)CN(C(=O)c2cccc(Cl)c2)CCO3)C1 (stereo not given),inactive
11,CCOC(=O)Cc1cccc(-c2cc(CCCCCCc3ccc(O[C@H]4O[C@H](COC(C)=O)[C@@H](OC(C)=O)[C@H](OC(C)=O)[C@@H]4OC(C)=O)c(-c4cccc(CC(=O)OCC)c4)c3)ccc2O[C@H]2O[C@H](COC(C)=O)[C@@H](OC(C)=O)[C@H](OC(C)=O)[C@@H]2OC(C)=O)c1,inactive
12,O=c1c(O)c(-c2cc(O)c(O)c(O)c2)oc2cc(O)cc(O)c12,35.5 µM (active) and 39.8 µM (active) and inactive
13,Cc1cnc(-n2ncc(C(=O)NCC3COCCO3)c2C2CC2)nc1-c1cccs1 (stereo not given),inactive
14,CN(C)c1ccc(/C=C2\C(=O)Nc3ccccc32)cc1,inactive
15,CCCCCCCCCCCCCCCC[N+](C)(C)Cc1ccccc1,112 µM (active)
16,OCCN1CCN(CCCN2c3ccccc3Sc3ccc(Cl)cc32)CC1,inactive
17,CCc1ccc(CCOc2ccc(CC3SC(=O)NC3=O)cc2)nc1 (stereo not given),inactive
18,O=C(O)/C=C/c1ccc2c(c1)S(=O)(=O)N(C1CCCC1)[C@H]2CC(=O)O,inactive
19,N[C@@H](Cc1ccc(O)c(O)c1)C(=O)O,inactive
20,NC(Cc1ccc(O)c(O)c1)C(=O)O (stereo not given),50.1 µM (active)
21,CCN(CC)CCOc1ccccc1OC,inactive
22,CC(=O)N[C@@H](Cc1c[nH]c2ccccc12)C(=O)O,inactive
23,CN(C)c1ccc(/C=C2/C(=O)Nc3ccccc32)cc1,inactive

row,Structure (SMILES),Potency
1,Nc1nc2c(nc(Br)n2[C@@H]2O[C@H]3COP(=O)(O)O[C@H]3[C@@H]2O)c(=O)[nH]1,inactive
2,CC#CCC(C)[C@H](O)/C=C/[C@@H]1[C@H]2c3cccc(CCCC(=O)O)c3O[C@H]2C[C@H]1O (stereo not given in full),inactive
3,COc1cc([C@@H]2c3cc4c(cc3C(OC3OC5COC(C)OC5C(O)C3O)C3COC(=O)[C@@H]32)OCO4)cc(OC)c1O (stereo not given in full),inactive
4,COc1ccc(CNc2ncnc3ccc(-c4ccc(N(C)C)cc4)cc23)c(OC)c1,inactive
5,Cc1coc2c1C(=O)C(=O)c1c-2ccc2c1CCCC2(C)C,inactive
6,O=S(=O)(O)c1cc(I)c(O)c2ncccc12,inactive
7,Cc1c(C(=O)N(C)CC2CCCN(C)C2)cnn1-c1nccc(-c2ccco2)n1 (stereo not given),inactive
8,CC(C)CCCC(C)C1CCC2C3CC=C4CC(=O)CC[C@@]4(C)C3CC[C@@]12C (stereo not given in full),inactive
9,O=C(O)/C=C/c1ccc(O)c(O)c1,inactive
10,Nc1c(S(=O)(=O)O)cc(Nc2ccc(Nc3nc(Cl)nc(Nc4ccc(S(=O)(=O)O)cc4)n3)c(S(=O)(=O)O)c2)c2c1C(=O)c1ccccc1C2=O,22.4 µM (active)
11,COc1ccc(C(=O)N2CCC3(CC2)CN(c2ccccc2)C3)cc1,inactive
12,CC1(C)S[C@@H]2[C@H](NC(=O)C(N)c3ccccc3)C(=O)N2[C@H]1C(=O)OC1OC(=O)c2ccccc21 (stereo not given in full),inactive
13,Cn1cccc1C(=O)N1CCC[C@@]2(CCN(c3ncccn3)C2)C1,inactive
14,Cc1ccccc1C1(CC(=O)N2CC3(C)CC2CC(C)(C)C3)CC(=O)N(Cc2cccnc2)C1=O (stereo not given),inactive
15,COc1cc(C(=O)NS(=O)(=O)c2ccccc2C)ccc1Cc1cn(C)c2ccc(NC(=O)OC3CCCC3)cc12,89.1 µM (active)
16,COc1ccc2c3c1O[C@H]1C[C@H](O)C=C[C@@]31CCN(C)C2,inactive
17,COC(=O)[C@@H]1[C@@H]2C[C@H]3c4[nH]c5ccccc5c4CCN3C[C@@H]2CC[C@@H]1O,inactive
18,CC(C)(Sc1ccc(CCN(CCCCC2CCCCC2)C(=O)NC2CCCCC2)cc1)C(=O)O,44.7 µM (active)
19,CCc1oc2ccccc2c1C(=O)c1cc(I)c(O)c(I)c1,56.2 µM (active)
20,Nc1ccc(/C=C/c2ccc(N)cc2S(=O)(=O)O)c(S(=O)(=O)O)c1,inactive
21,CCC1C(=O)NCCN1Cc1ccc2c(c1)CN(Cc1cc(OC)ccc1OC)CCO2 (stereo not given),inactive
22,c1csc(CNc2ncncc2-c2ccoc2)c1,inactive
